Data reported in PubChem BioAssay (NCATS).
Where “and” joins values, the source holds several entries; their conditions need not be identical. Identical values can stand only once. Results filed as inconclusive are left out. Where a call stands in place of a potency, no number is given. Calls of active or inactive are those of the source. Calls come from the whole dose curve; as a rule, active = well fitted curve in the direction sought with a large enough effect; inconclusive = small, poorly fitted or top-dose-only effect, or another doubt; inactive = no such curve, though single readings can be large; an effect the other way counts as inactive or inconclusive.

Molecular target: ATP-dependent 6-phosphofructokinase (Trypanosoma brucei brucei) (UniProt O15648)
Sequence (O15648 whole entry, looked up): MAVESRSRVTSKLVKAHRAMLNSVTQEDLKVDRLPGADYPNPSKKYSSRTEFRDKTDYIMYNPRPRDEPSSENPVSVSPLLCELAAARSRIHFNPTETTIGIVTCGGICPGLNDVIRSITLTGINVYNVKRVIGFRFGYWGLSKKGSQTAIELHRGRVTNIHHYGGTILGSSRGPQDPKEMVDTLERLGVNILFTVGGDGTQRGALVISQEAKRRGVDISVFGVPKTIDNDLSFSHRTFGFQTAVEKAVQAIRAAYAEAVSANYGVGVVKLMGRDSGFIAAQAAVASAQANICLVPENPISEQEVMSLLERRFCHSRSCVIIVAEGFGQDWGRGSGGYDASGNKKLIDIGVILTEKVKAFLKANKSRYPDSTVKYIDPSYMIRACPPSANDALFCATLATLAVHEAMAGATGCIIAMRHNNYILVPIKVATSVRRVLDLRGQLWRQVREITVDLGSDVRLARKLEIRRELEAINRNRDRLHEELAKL
Test: qHTS Assay to Find Inhibitors of T. brucei phosphofructokinase: hit validation (AID 492961);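 note: luminescence reports ADP formed as PFK phosphorylates fructose-6-phosphate with ATP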
Conditions: T. brucei PFK, ADP-Glo luminescence; series mostly up to 51.4 µM
Procedure, shortened: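 Compounds titrated; %activity normalized to 0x and 1x enzyme controls, curve-fitted. Readout: ADP-Glo luminescence after 45 min room-temperature reaction of 1.25 nM PFK, 0.1 mM ATP, 0.5 mM F6P, pH 8.0.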

Compound | Potency
Oc1c(Cl)cc(Cl)c2cccnc12 | inactive
Nc1[nH]c(=O)ncc1F | inactive
O=c1cc(O)c(Cl)c[nH]1 | inactive
CC(C)Cn1cnc2c(N)nc3ccccc3c21 | inactive
NC(N)=NC(N)=NCCc1ccccc1 | inactive
N[C@@H](C(=O)N[C@@H]1C(=O)N2C(C(=O)O)=C(Cl)CS[C@H]12)c1ccccc1 | inactive
CCOC(=O)[C@H](CCc1ccccc1)N[C@H]1CS[C@H](c2cccs2)CN(CC(=O)O)C1=O | inactive
CCN(C)C(=O)Oc1cccc([C@H](C)N(C)C)c1 | inactive
COc1cnc(NS(=O)(=O)c2ccc(N)cc2)nc1 | inactive
CCCCCCNC(=O)n1cc(F)c(=O)[nH]c1=O | inactive
CN1CCN(c2c(F)cc3c(=O)c(C(=O)O)cn(CCF)c3c2F)CC1 | inactive
COc1cc(NS(=O)(=O)c2ccc(N)cc2)nc(OC)n1 | inactive
CN(Cc1cc(Br)cc(Br)c1N)C1CCCCC1 | inactive
OC(Cn1cncn1)(Cn1cncn1)c1ccc(F)cc1F | inactive
COC(=O)Nc1nc2ccc(Sc3ccccc3)cc2[nH]1 | inactive
CC(C)(Sc1cc(C(C)(C)C)c(O)c(C(C)(C)C)c1)Sc1cc(C(C)(C)C)c(O)c(C(C)(C)C)c1 | inactive
Cn1nnc2c(C(N)=O)ncn2c1=O | inactive
CCCCOc1ccc(CC(=O)NO)cc1 | inactive

Molecular target: Ubiquitin carboxyl-terminal hydrolase 1 (Homo sapiens) (UniProt O94782)
Sequence (O94782 whole entry, looked up): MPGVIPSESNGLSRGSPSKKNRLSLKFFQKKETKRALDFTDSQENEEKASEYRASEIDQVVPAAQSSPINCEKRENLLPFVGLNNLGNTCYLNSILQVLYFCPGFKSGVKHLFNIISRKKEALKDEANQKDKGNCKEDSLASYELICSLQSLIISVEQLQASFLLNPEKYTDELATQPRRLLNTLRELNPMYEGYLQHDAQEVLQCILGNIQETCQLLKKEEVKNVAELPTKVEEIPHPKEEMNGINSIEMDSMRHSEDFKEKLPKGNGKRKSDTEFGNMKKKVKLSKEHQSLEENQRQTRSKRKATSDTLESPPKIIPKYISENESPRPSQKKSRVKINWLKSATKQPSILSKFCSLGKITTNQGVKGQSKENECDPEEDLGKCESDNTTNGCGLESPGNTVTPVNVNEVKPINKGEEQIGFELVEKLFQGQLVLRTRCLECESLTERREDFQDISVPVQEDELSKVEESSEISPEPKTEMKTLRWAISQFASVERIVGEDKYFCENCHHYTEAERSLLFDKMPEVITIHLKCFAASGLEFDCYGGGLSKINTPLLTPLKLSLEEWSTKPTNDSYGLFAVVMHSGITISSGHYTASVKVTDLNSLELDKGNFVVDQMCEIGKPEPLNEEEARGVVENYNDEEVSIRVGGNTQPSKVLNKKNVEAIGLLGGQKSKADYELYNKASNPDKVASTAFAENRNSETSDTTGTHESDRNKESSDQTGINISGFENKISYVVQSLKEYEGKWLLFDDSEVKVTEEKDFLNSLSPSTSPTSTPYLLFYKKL
Test: Inhibitors of USP1/UAF1: Pilot qHTS (AID 504865); note: nearly all actives have a fitted effect of over 35% in size; note: potency is the fitted concentration of half-maximal effect
Conditions: purified USP1/UAF1, Ub-rhodamine cleavage fluorescence; series mostly up to 114 µM
Procedure, shortened: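 Enzyme-free wells gave the negative control, while test wells held 1nM USP1/UAF1 preincubated with compound for 15 min at room temperature. Ub-Rho at 150nM final started the reaction, and fluorescence at 480/540 nm was recorded kinetically.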

Compound | Potency
Oc1c(Cl)cc(Cl)c2cccnc12 | inactive
Nc1[nH]c(=O)ncc1F | inactive
O=S(=O)(c1cccc2cnccc12)N1CCCNCC1 | inactive
COc1c(N2CCNC(C)C2)c(F)cc2c(=O)c(C(=O)O)cn(C3CC3)c12 (stereo not given) | inactive
COc1nc(N)nc2c1ncn2[C@@H]1O[C@H](CO)[C@@H](O)[C@@H]1O | 22.4 µM (active)
O=C(O)c1cccnc1 | inactive
O=c1cc(O)c(Cl)c[nH]1 | inactive
Cc1nnc(NS(=O)(=O)c2ccc(N)cc2)s1 | inactive
Nc1nc(=S)c2[nH]cnc2[nH]1 | inactive
CC(C)Cn1cnc2c(N)nc3ccccc3c21 | inactive
NC(N)=NC(N)=NCCc1ccccc1 | inactive
N[C@@H](C(=O)N[C@@H]1C(=O)N2C(C(=O)O)=C(Cl)CS[C@H]12)c1ccccc1 | inactive
CCOC(=O)[C@H](CCc1ccccc1)N[C@H]1CS[C@H](c2cccs2)CN(CC(=O)O)C1=O | inactive
CCN(C)C(=O)Oc1cccc([C@H](C)N(C)C)c1 | inactive
COc1cnc(NS(=O)(=O)c2ccc(N)cc2)nc1 | inactive
CCc1cc(C(N)=S)ccn1 | inactive
COc1ccc2cc3[n+](cc2c1OC)CCc1cc2c(cc1-3)OCO2 | inactive
CCCCCCNC(=O)n1cc(F)c(=O)[nH]c1=O | inactive
NNC(=O)c1ccncc1 | inactive

Compound | Potency
CN1CCN(c2c(F)cc3c(=O)c(C(=O)O)cn(CCF)c3c2F)CC1 | inactive
N=C(N)c1ccc(OCCCCCOc2ccc(C(=N)N)cc2)cc1 | inactive
CC(=O)CC(c1ccccc1)c1c(O)c2ccccc2oc1=O (stereo not given) | inactive
COc1ccc2c(c1)c(CC(=O)OCC(=O)O)c(C)n2C(=O)c1ccc(Cl)cc1 | inactive
O=C(N[C@H](CO)[C@H](O)c1ccc([N+](=O)[O-])cc1)C(Cl)Cl | inactive
COc1cc(NS(=O)(=O)c2ccc(N)cc2)nc(OC)n1 | inactive
CN(C)c1ccc(C(=C2C=CC(=[N+](C)C)C=C2)c2ccc(N(C)C)cc2)cc1 | 20 µM (active) and 22.4 µM (active)
Cc1ncc([N+](=O)[O-])n1CCO | inactive
CN(Cc1cc(Br)cc(Br)c1N)C1CCCCC1 | inactive
CC(C)(C)C(=O)OCOP(=O)(COCCn1cnc2c(N)ncnc21)OCOC(=O)C(C)(C)C | inactive
OC(Cn1cncn1)(Cn1cncn1)c1ccc(F)cc1F | inactive
O=S(=O)(O)CCS | inactive
COC(=O)Nc1nc2ccc(Sc3ccccc3)cc2[nH]1 | inactive
Cc1noc(NS(=O)(=O)c2ccc(N)cc2)c1C | inactive
CC(C)(Sc1cc(C(C)(C)C)c(O)c(C(C)(C)C)c1)Sc1cc(C(C)(C)C)c(O)c(C(C)(C)C)c1 | inactive
Cn1nnc2c(C(N)=O)ncn2c1=O | inactive
COC(=O)Nc1nc2ccc(S(=O)c3ccccc3)cc2[nH]1 (stereo not given) | inactive
CCCCOc1ccc(CC(=O)NO)cc1 | inactive
